Calls of active or inactive are those of the source.

Our source for the composite z-score, composite Z-score and z-score values is PubChem BioAssay.

One experiment concerns the target Albumin (Bos taurus) (UniProt P02769). Briefly: bovine serum albumin binders on microarray, profiling panel, artefact control for SMM control protein annotation, biochemical, small-molecule microarray, Alexa647 label, 635/667 nm fluorescence (AID 1118).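 Also: score merges 667 nm emission intensity and signal-to-noise per printed compound spot.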 Particulars: BSA-A647 binding, fluorescence 635 nm, higher = more signal.
Experiment [1] is described as follows: small-molecule microarray binders of probe aXIP, primary screen, biochemical, NeuroSMM set, 635/667 nm fluorescence (AID 1119).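 Also: probe is the protein aXip251-270 applied at 1 µg/mL to compound-printed slides; binding of probe to printed compounds measured as 667 nm fluorescence plus signal to noise.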 The note with it: higher = more signal, called active from +8 up or from −8 down.
Experiment [2] in a line: small-molecule binders of probe aNOTCH3, primary screen, biochemical, small-molecule microarray, 635/667 nm fluorescence (AID 1120).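 Also: probe is a biotin-tagged antibody raised against NOTCH3 rather than NOTCH3 protein; score merges spot fluorescence near 667 nm with spot signal to noise.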 Particulars: higher = more signal.
Experiment [3] is described as follows: small-molecule binders of probe aNOTCH2, primary screen, biochemical, small-molecule microarray, 635/667 nm fluorescence (AID 1121).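 Also: score merges feature fluorescence read at 667 nm with its signal to noise.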 Particulars: higher = more signal.
The target in experiment [4] is Carbonic anhydrase 2 (Homo sapiens) (UniProt P00918). Briefly: CAII small-molecule binders, profiling panel, biochemical, small-molecule microarray, Alexa647-labelled CAII (AID 1122). The note with it: CAII-A647 binding fluorescence, higher = more signal.
Experiment [5] in a line: COS7 lysate on small-molecule microarray, probe aHis, 635 nm (AID 1123).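 Also: z-score combines 667nm fluorescence intensity with signal-to-noise per printed compound spot.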 The note with it: COS7 cell lysate, fluorescence, higher = more signal.
Experiment [6] can be described thus: compound binding in COS7 lysate, probe aLAP1, primary screen, cell lysate, small-molecule microarray (AID 1124).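 Also: lysate comes from COS7 cells expressing LAP1 and is applied at 0.3 µg/mL; score merges spot fluorescence near 667 nm with signal-to-noise over triplicate slides.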 Particulars: probe aLAP1, fluorescence, higher = more signal.
The next experiment deals with Sam68 (KHDRBS1). Briefly: Sam68 small-molecule binders, primary screen, biochemical, small-molecule microarray, 635 nm fluorescence (AID 1125).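 Also: score merges 667 nm channel intensity with signal to noise over triplicate slides.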 Particulars: small-molecule microarray binding, higher = more signal.
The subject of experiment [7] is Chordin-like protein 2 (CHRDL2). Briefly: CHRDL2 small-molecule binders, primary screen, biochemical, small-molecule microarray, 635 nm fluorescence (AID 1126).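 Also: printed compound slides probed with Chrdl2 protein at 4 µg/mL for 1 h at 4 C; score merges 667 nm emission intensity with signal to noise over three replicate slides.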 Particulars: small-molecule microarray binding, fluorescence 635 nm; higher = more signal.
For experiment [8], the target named is Concanavalin-A (Canavalia ensiformis) (UniProt P02866). Briefly: ConA small-molecule binders, primary screen, artefact control for SMM control protein annotation, biochemical, small-molecule microarray, Alexa647 label, 635 nm (AID 1127).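 Also: z combines 667 nm emission intensity with signal-to-noise across three replicate slides.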 Particulars: ConA-A647 binding fluorescence, higher = more signal.
Sequence of Concanavalin-A (Canavalia ensiformis) (P02866 whole entry, looked up): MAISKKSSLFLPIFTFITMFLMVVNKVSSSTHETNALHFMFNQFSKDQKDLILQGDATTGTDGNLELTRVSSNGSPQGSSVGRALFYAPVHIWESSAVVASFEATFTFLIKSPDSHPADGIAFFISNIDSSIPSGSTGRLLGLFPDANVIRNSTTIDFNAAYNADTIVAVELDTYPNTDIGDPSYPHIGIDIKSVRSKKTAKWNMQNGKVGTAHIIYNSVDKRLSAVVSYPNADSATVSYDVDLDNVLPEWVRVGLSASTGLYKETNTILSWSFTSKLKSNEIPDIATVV
Experiment [9] is described as follows: anti-His antibody binders, primary screen, artefact control for SMM control protein annotation, biochemical, small-molecule microarray, 635 nm fluorescence (AID 1128).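 Also: score merges feature fluorescence with signal-to-noise for each printed compound spot.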 The note with it: anti-His Alexa647 antibody binding, higher = more signal.
Experiment [10] has as its system Human papillomavirus type 1a E7 protein (residues 1-88). Briefly: HPV1a E7 small-molecule binders, primary screen, biochemical, small-molecule microarray, residues 1-88, 635 nm (AID 1129). The note with it: small-molecule microarray binding, fluorescence 635 nm; higher = more signal.
Experiment [11] addresses Focal adhesion kinase 1 (Homo sapiens) (UniProt Q05397). Briefly: small-molecule microarray binders of FAK, primary screen, biochemical, 635/667 nm fluorescence, BSA, DTT (AID 1130).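 Also: composite of spot emission at 667 nm and signal to noise over triplicate slides.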 The note with it: PTK2 binding, 635 nm fluorescence, higher = more signal.
The test system of experiment [12] is Fibrinogen (Alexa647-labelled). Briefly: fibrinogen binders on compound microarrays, profiling panel, artefact control for SMM control-protein annotation, biochemical, small-molecule microarray, 635/667 nm fluorescence (AID 1131).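 Also: z-score merges 667 nm fluorescence with per-spot signal-to-noise over triplicate slides.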 The note with it: fibrinogen-A647 binding fluorescence, higher = more signal.
Experiment [13] addresses Follistatin (Homo sapiens) (UniProt P19883). Briefly: follistatin binders on small-molecule microarrays, primary screen, biochemical, small-molecule microarray, 635/667 nm fluorescence (AID 1132). Particulars: FST binding, 635 nm fluorescence, higher = more signal.
For experiment [14], the target named is Fibroblast growth factor 2 (Homo sapiens) (UniProt P09038). Briefly: FGF2 binders on small-molecule microarrays, primary screen, biochemical, small-molecule microarray, 635/667 nm fluorescence (AID 1133). The note with it: small-molecule microarray binding, FGF2, fluorescence 635/667; higher = more signal.
Sequence of Fibroblast growth factor 2 (Homo sapiens) (P09038 whole entry, looked up): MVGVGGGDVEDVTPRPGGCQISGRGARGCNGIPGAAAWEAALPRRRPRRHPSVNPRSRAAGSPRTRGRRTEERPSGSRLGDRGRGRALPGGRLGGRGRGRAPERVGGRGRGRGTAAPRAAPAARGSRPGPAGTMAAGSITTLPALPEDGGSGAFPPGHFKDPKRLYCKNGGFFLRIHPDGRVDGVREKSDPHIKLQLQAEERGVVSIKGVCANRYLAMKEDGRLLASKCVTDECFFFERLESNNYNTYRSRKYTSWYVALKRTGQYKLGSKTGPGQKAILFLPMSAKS
Experiment [15] in a line: mitochondrial membrane potential change in A549 cells, profiling panel, cell-based, JC-1 fluorescence, basal, 24 h, 100 nL (AID 1138).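 Also: A549 lung adenocarcinoma cells under basal conditions with no added stimulus; test concentration not given here.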 The note with it: higher = more signal.
A further experiment concerns Lefty1. The experiment in a line: Lefty1 binders on small-molecule microarrays, primary screen, biochemical, small-molecule microarray, 635/667 nm fluorescence (AID 1139). The note with it: small-molecule microarray binding, fluorescence 635/667; higher = more signal.
Experiment [16] has as its system wheat germ agglutinin (Triticum aestivum), Alexa647-labelled. Briefly: wheat germ agglutinin binders on compound microarrays, profiling panel, artefact control for SMM control-protein annotation, biochemical, small-molecule microarray, 635/667 nm fluorescence (AID 1140).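 Also: score merges 667 nm feature emission with signal to noise over triplicate slides.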 The note with it: WGA-A647 binding, 635 nm fluorescence, higher = more signal.
For experiment [17], the target named is Luciferin 4-monooxygenase (Photinus pyralis) (UniProt P08659). Briefly: firefly luciferase enzyme inhibitors, primary screen, biochemical, luminescence, purified enzyme, 2006 set (AID 1141).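 Also: cell-free assay with purified firefly luciferase at 100 ng per well in PBS; test concentration not given here.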 The note with it: SteadyGlo luminescence, 30 min, higher = more signal, called active from +8 up or from −8 down.
Sequence of Luciferin 4-monooxygenase (Photinus pyralis) (P08659 whole entry, looked up): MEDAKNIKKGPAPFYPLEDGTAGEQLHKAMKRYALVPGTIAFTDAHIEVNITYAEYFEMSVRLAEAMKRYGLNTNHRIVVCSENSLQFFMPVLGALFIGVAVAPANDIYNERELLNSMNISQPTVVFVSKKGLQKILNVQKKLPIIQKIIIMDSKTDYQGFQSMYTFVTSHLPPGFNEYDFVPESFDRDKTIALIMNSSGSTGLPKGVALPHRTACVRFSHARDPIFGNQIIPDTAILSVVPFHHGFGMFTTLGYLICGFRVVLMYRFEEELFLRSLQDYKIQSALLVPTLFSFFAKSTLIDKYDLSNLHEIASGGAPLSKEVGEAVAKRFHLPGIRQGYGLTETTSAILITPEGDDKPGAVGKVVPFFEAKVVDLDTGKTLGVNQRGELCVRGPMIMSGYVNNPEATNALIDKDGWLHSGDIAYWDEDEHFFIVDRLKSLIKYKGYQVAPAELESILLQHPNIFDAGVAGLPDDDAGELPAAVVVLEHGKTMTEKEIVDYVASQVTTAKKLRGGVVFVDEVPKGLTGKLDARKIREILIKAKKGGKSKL

Sequence of Focal adhesion kinase 1 (Homo sapiens) (Q05397 whole entry, looked up): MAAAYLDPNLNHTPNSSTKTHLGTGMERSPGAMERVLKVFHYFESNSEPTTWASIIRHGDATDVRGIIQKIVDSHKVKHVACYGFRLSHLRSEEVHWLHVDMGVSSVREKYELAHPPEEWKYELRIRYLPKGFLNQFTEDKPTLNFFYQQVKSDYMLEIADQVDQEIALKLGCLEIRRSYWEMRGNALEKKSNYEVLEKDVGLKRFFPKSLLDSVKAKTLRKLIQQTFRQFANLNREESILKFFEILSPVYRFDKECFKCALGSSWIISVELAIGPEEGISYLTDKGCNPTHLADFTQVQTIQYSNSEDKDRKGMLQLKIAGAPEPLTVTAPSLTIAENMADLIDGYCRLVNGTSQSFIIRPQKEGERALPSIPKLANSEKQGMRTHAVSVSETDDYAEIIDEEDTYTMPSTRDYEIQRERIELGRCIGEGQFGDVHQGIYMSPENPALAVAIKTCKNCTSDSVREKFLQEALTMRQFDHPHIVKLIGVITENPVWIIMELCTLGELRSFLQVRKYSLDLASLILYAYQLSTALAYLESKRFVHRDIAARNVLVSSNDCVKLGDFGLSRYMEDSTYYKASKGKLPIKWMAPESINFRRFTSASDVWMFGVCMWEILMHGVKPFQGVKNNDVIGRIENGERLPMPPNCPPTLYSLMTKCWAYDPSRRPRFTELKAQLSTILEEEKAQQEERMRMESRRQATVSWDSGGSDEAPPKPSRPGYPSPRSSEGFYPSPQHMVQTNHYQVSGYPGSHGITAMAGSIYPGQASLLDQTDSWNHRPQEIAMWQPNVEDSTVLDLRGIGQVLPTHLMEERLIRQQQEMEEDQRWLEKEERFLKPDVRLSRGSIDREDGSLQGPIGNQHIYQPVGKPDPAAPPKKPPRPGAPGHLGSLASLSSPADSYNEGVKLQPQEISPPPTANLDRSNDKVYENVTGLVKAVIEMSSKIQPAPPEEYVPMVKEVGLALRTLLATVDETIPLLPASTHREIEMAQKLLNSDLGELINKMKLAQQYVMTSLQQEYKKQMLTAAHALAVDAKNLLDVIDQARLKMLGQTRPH
Sequence of Follistatin (Homo sapiens) (P19883 whole entry, looked up): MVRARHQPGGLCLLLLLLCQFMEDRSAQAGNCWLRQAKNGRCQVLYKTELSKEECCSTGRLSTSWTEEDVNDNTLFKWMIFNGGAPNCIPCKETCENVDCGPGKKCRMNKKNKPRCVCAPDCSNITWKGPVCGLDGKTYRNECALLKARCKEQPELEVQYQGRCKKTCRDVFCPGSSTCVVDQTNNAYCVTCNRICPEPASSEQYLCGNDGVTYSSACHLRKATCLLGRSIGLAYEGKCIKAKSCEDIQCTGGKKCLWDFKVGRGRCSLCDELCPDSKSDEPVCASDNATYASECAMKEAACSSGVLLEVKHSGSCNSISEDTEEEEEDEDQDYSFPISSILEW
Sequence of Albumin (Bos taurus) (P02769 whole entry, looked up): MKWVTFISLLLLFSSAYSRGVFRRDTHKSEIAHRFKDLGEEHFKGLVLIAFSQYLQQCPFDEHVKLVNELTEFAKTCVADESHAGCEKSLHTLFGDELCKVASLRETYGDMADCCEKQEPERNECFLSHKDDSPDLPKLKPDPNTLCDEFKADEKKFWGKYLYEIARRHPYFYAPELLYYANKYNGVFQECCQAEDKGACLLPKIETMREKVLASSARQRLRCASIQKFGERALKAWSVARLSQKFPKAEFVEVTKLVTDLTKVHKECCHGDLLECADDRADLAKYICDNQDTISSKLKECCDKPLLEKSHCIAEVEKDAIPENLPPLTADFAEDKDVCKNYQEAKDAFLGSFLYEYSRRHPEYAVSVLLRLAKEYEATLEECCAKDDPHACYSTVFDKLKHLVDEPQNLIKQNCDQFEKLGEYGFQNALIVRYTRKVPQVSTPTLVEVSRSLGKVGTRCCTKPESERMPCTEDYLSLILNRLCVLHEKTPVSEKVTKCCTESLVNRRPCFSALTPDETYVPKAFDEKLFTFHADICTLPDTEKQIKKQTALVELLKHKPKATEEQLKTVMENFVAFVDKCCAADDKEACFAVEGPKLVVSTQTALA

In the case of `O=C1N[C@@H](Cc2ccccc2)C(=O)N2[C@@H]1C[C@@H](C(=O)O)[C@H]2c1cccc(OCCO)c1`, the composite z-score with Albumin (Bos taurus) was 0.0429; in [2], -0.0362; in experiment [3], -0.124; in experiment [4], 0.733; in [5], 0.514; in experiment [6], 0.256. The composite z-score stood at 1.22 in the experiment on Sam68 (KHDRBS1); 0.992 in experiment [7]; 0.311 in [8]; 3.3 in [9]; 1.03 in experiment [10]; 0.27 in experiment [11]. In addition, the composite z-score turned out to be 0.56 in [12]; 1.38 in experiment [13]; 1.43 in [14]; 1.49 with Lefty1; 0.552 in experiment [16]. The composite Z-score in [1] is 0.108 (inactive). Moreover, the z-score was 0.849 in [15] and -1.91 (inactive) in experiment [17].

As for `CCCCCCc1nc(-c2cc(C)c(OC)c(C)c2)cc2c1[Si](C(C)C)(C(C)C)OC2`, the composite z-score was -0.623 with Albumin (Bos taurus); -0.0111 in [2]; -0.113 in [3]; 0.0878 in experiment [4]; -0.241 in [5]; -0.0553 in experiment [6]. The composite z-score with Sam68 (KHDRBS1) was 0.363; in experiment [7], 0.119; in [8], 0.208; in experiment [9], -0.164; in experiment [10], 0.103; in [11] it was 0.0497. The composite z-score in experiment [12] is -0.419; in experiment [13], 0.578; in experiment [14], -0.143; in the experiment with Lefty1 it was 0.275; in experiment [16], -0.239. Moreover, the composite Z-score in [1] was 0.244 (inactive). In addition, the z-score in experiment [15] was -0.693; in experiment [17], 1 (inactive).

Turning to `C[N+](C)(C)CCCCNC(=O)[C@@H]1C[C@@H]2C(=O)N[C@@H](Cc3ccccc3)C(=O)N2[C@@H]1c1cccc(OCCO)c1`, the composite z-score with Albumin (Bos taurus) was -0.634; in experiment [2] it was -0.217; in experiment [3], -0.199; in [4], 0.66; in experiment [5], 0.959; in [6], -0.15. Also, the composite z-score in the experiment on Sam68 (KHDRBS1) was -0.174; in [7], 1.04; in experiment [8], -0.504; in experiment [9], 3.38; in experiment [10], -0.636; in experiment [11], -0.449. In addition, the composite z-score was -1.23 in experiment [12]; 1.32 in experiment [13]; 1.55 in [14]; 0.245 in the experiment on Lefty1; -1.02 in experiment [16]. For the same compound, in experiment [1], the composite Z-score was 0.668 (inactive). Besides, the z-score in experiment [15] was 1.21; in experiment [17], -1.75 (inactive).

For `COc1cc2c(cc1OC)CN(C(=O)[C@H]1[C@@H]3C(=O)O[C@@H](c4ccccc4)[C@@H](c4ccccc4)N3[C@@H](c3ccc(O)cc3)[C@]13C(=O)Nc1ccccc13)CC2`, the composite z-score was -0.134 with Albumin (Bos taurus); -0.0672 in experiment [2]; 0.0481 in experiment [3]; 0.402 in [4]; 2.34 in experiment [5]; 0.399 in [6]. Besides, the composite z-score was determined as 1.07 in the experiment on Sam68 (KHDRBS1); 0.139 in experiment [7]; 0.777 in experiment [8]; 1.65 in experiment [9]; 1.19 in experiment [10]; 0.81 in experiment [11]. Moreover, the composite z-score in [12] came to 0.253; in [13] it was 0.354; in experiment [14], 0.39; in the experiment with Lefty1, 0.331; in experiment [16] it was 0.115. In addition, the composite Z-score in experiment [1] was 2.52 (inactive). Further, the figures for the z-score in experiment [15] and in experiment [17] were -0.517 and -0.204 (inactive), respectively.

Regarding `COc1ccc(CCNC(=O)[C@@]2(Sc3ccc(C)cc3)CC(=O)N(C(C)C)[C@@H]2c2ccc(CO)cc2I)cc1`, the composite z-score with Albumin (Bos taurus) was -0.235; in experiment [2], -0.0647; in [3], 0.0118; in experiment [4], 0.304; in [5], 1.04; in experiment [6], 0.648. In addition, the composite z-score with Sam68 (KHDRBS1) is 0.0063; in experiment [7] it was -0.578; in experiment [8], -0.613; in experiment [9], 0.622; in experiment [10] it was 0.178; in [11], 0.0367. Also, the composite z-score in experiment [12] is 0.144; in experiment [13] it was -0.147; in experiment [14], -0.172; in the experiment on Lefty1, -0.979; in experiment [16] it was -0.258. Besides, in experiment [1], the composite Z-score was -0.174 (inactive). The z-score was 0.968 in experiment [15] and -0.436 (inactive) in [17].

Consider `CC(C)C(=C=CC[C@@H](O)c1ccc(OCCO)cc1)C[C@@H](O)c1ccccn1`, for which the composite z-score was -0.363 with Albumin (Bos taurus); 0.0553 in [2]; -0.13 in experiment [3]; 0.368 in experiment [4]; -0.0995 in [5]; 0.33 in experiment [6]. In addition, the composite z-score in the experiment on Sam68 (KHDRBS1) is 0.726; in [7], 1.38; in experiment [8], 0.817; in experiment [9] it was -0.449; in [10], -0.251; in [11], -0.542. Besides, the composite z-score in experiment [12] is 0.819; in experiment [13], 1.58; in experiment [14], 1.78; in the experiment with Lefty1 it was 1.51; in experiment [16], -0.187. In experiment [1], the composite Z-score is 1.24 (inactive). Also, the z-score in [15] was -0.306; in experiment [17], -0.069 (inactive).

Consider `N#Cc1ccc(NN2C(C(O)C(c3ccccc3)c3ccccc3)C=CC3C(=O)N(c4ccccc4)C(=O)C32)cc1` (stereo not given), for which the composite z-score with Albumin (Bos taurus) was 0.983; in experiment [2] it was 0.673; in experiment [3] it was 0.11; in experiment [4] it was 0.407; in experiment [5], 2.95; in experiment [6], -0.0751. For the same compound, the composite z-score with Sam68 (KHDRBS1) was 1.3; in experiment [7], -0.558; in experiment [8] it was 1.17; in experiment [9], 0.238; in experiment [10] it was 1.26; in experiment [11], 0.545. For the same compound, the composite z-score is 1.01 in experiment [12]; 0.337 in [13]; -0.469 in experiment [14]; -0.0452 in the experiment with Lefty1; 1.4 in experiment [16]. In addition, the composite Z-score in experiment [1] was -0.442 (inactive). Moreover, the z-score in [15] is 1.49; in [17], 0.523 (inactive).
